Activity calls are given as the source filed them. The call rests on the fitted dose curve; in most records, active means well fitted curve in the direction sought with a large enough effect in the repeat runs; inconclusive means weak or mixed curves; inactive means flat fitted curve, though single readings scatter.
Experiment: qHTS assay to test for compound auto fluorescence at 460 nm (blue) in HEK293 cells (AID 720678)
Settings: blue autofluorescence 405/460 nm; series mostly up to 91.3 µM
Text: National Center for Advancing Translational Sciences [NCATS]
NIH Chemical Genomics Center [NCGC]
U.S. Environmental Protection Agency [EPA]
National Institutes of Environmental Health Sciences [NIEHS]
National Toxicology Program [NTP]
U.S. Food and Drug Administration [FDA]
Compound auto fluorescence often interferes with screening of the compound library against various biological targets and signaling pathways. Some of these compounds may have fluorophoric properties. Such properties may interfere with the assay outputs resulting in false positives and/or negatives. To decrease such complications and ensure the compound activities are relevant in terms of biological response, the Tox21 10K compound library was screened for auto fluorescence.
From the fluorophores used as reporter signals in our screening assays, the auto fluorescence equivalencies of compounds against three fluorophores have been evaluated: Triamterene, Fluorescein and Rose Bengal sodium for blue, green and red fluorescence, respectively. The fluorescence intensities were measured using Excitation/Emission wavelengths at 405/460nm, 485/535nm and 540/590nm for blue, green and red labels, respectively. This assay includes the blue fluorescence data.
Tox21 Assay Protocol Summary:
2,000 HEK293 cells in 5 uL of culture medium containing 10% dialyzed FBS per well were dispensed into black wall/clear bottom 1536-well plates using a Multidrop Combi Dispenser (Thermo Scientific). The assay plates were incubated for 4-5 hr at 37C to allow cell attachment to the well bottom, followed by the transfer of 23 nL compound or DMSO vehicle by a pintool work station (Kalypsys, San Diego, CA). After the assay plates were incubated overnight at 37C and 5% CO2, fluorescence intensities in the assay plates were measured by an Envision (PerkinElmer, Shelton, CT) plate reader using three labels for measuring blue, green and red fluorescence at […] 460, 535 and 590nm respectively.
On the % scale 0 is the no-effect control and ±100 the full control effect.

Row | Structure (SMILES) | outcome | fluorescence, % of triamterene
1 | Cc1nnc(SCC2=C(C(=O)O)N3C(=O)[C@@H](NC(=O)Cn4cnnn4)[C@H]3SC2)s1 | inactive | 
2 | Cc1c(-c2ccccc2)oc2c(C(=O)OCCN3CCCCC3)cccc2c1=O |  | -0.209% [at 18.6 µM] (inactive)
3 | CCC(=O)c1ccc2c(c1)N(CCCN(C)C)c1ccccc1S2 | inactive | 
4 | CCC(=O)Nc1ccc(O)cc1 | inactive | 
5 | O=C(O)c1ccccc1Nc1cc(Cl)ccc1C(=O)O | inactive | 
6 | COc1cc(Cl)ccc1Cl | inactive | 
7 | CC(C)(C)c1cccc(O)c1 | inactive | 
8 | CC(C)(C)C1CCCCC1=O (stereo not given) | inactive | 
9 | CCC(=O)O[C@]1(C(=O)SCF)[C@H](C)C[C@H]2[C@@H]3C[C@H](F)C4=CC(=O)C=C[C@]4(C)[C@@]3(F)[C@@H](O)C[C@@]21C |  | 0.0153% [at 18.6 µM] (inactive)
10 | COc1ccccc1OCC(O)COC(N)=O (stereo not given) |  | 0.0837% [at 18.6 µM] (inactive)
11 | O=CCCc1ccccc1 | inactive | 
12 | CCc1nnc(NS(=O)(=O)c2ccc(N)cc2)s1 | inactive | 
13 | CCCCCCCCCCCCCCCCOP(=O)([O-])OCC[N+](C)(C)C | inactive | 
14 | CCCCC(=O)O[C@]1(C(=O)CO)[C@H](C)C[C@H]2[C@@H]3CCC4=CC(=O)C=C[C@]4(C)[C@@]3(F)[C@@H](O)C[C@@]21C | inactive | 
15 | CCCCCCOc1ccc(N)cc1 | inactive | 
16 | O=C1CCCCCCCCCCC(=O)OCCO1 | inactive | 
17 | CN1CCN(c2c(F)cc3c(=O)c(C(=O)O)cn4c3c2SCC4)CC1 | inactive | 
18 | CCCCCCC | inactive | 
19 | CC(C)S | inactive | 
20 | CCCCCCCCCC#N | inactive | 

Row | Structure (SMILES) | outcome | fluorescence, % of triamterene
21 | OC[C@H]1O[C@@H](O[C@H]2[C@H](O)[C@@H](O)[C@H](O)O[C@@H]2CO)[C@H](O)[C@@H](O)[C@H]1O | inactive | 
22 | CN(C)CCOc1ccccc1Cc1ccccc1 | inactive | 
23 | N#Cc1ccc(C(c2ccc(C#N)cc2)n2cncn2)cc1 | inactive | 
24 | CC(C)NCC(O)COc1ccc(CCOCC2CC2)cc1 (stereo not given) | inactive | 
25 | CO[C@@]1(NC(=O)CSCC#N)C(=O)N2C(C(=O)O)=C(CSc3nnnn3C)CS[C@@H]21 | inactive | 
26 | C=CC(C)(O)CC/C=C(\C)CCC=C(C)C (stereo not given) | inactive | 
27 | CCN(CC)CCOc1ccc(Cc2ccccc2)cc1 | inactive | 
28 | CC(=O)OC1C2(C)CCC(C2)C1(C)C (stereo not given) | inactive | 
29 | CCCOCCC | inactive | 
30 | CCCCCCCCCC/C=C/C#N | inactive | 
31 | CCCCNC(=S)NCCCC | inactive | 
32 | COC(=O)N[C@H](C(=O)N[C@@H](Cc1ccccc1)[C@@H](O)CN(Cc1ccc(-c2ccccn2)cc1)NC(=O)[C@@H](NC(=O)OC)C(C)(C)C)C(C)(C)C | inactive | 
33 | C=C(C)C(=O)OCCOP(=O)(O)O | inactive | 
34 | CCN(CC)C(=O)N(CC)CC | inactive | 
35 | CC1(C)O[C@@H]2C[C@H]3[C@@H]4CCC5=CC(=O)CC[C@]5(C)[C@@]4(F)[C@@H](O)C[C@]3(C)[C@]2(C(=O)CCl)O1 |  | -0.0183% [at 18.6 µM] (inactive)
36 | CC1=C(O)C(=O)OC1C (stereo not given) | inactive | 
37 | CCCCC(CC)COC(=O)COc1cc(Cl)c(Cl)cc1Cl (stereo not given) | inactive | 
38 | Cc1cc2c(s1)Nc1ccccc1N=C2N1CCN(C)CC1 | inactive | 
39 | OCc1c2ccccc2cc2ccccc12 | inactive | 
40 | CCN(O)CC | inactive | 
